Holding throughout (test): DAPPL (digital affinity profiling via proximity ligation, sequencing); 10 mM Tris-HCl pH 7.5, 50 mM NaCl, 1 mM DTT, 4% glycerol, room temperature, 30 min; GST-TFs on glutathione beads, 16-mer random dsDNA library, 0.1% formaldehyde crosslink after washing; high values mean tight binding
Holding throughout (details): protein: recombinant; tags: N-terminal GST; dsDNA, one strand shown

In one experiment the target is T1, ELK1 (Homo sapiens, UniProt P19419 1-428).
T1 sequence: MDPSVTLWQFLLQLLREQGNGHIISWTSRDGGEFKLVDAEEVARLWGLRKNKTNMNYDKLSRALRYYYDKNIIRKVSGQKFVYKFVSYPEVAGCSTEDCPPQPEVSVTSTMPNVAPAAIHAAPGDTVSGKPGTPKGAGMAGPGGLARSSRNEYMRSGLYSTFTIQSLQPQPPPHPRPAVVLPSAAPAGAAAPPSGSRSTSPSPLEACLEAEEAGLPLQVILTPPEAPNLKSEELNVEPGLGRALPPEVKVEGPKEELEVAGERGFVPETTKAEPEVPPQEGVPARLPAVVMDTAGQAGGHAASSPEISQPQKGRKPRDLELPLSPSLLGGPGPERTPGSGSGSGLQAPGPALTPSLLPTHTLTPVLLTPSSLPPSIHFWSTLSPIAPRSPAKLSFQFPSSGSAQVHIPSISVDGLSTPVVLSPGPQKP
The essentials:
(§1)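 Beads coated with glutathione captured GST-fused human transcription factors that had been expressed in yeast, and the factors were then given DNA barcodes and pooled with a tag-only sample. The pools were incubated with 200 nmole of a random double-stranded 16-mer DNA library in Tris/NaCl/DTT/glycerol buffer for 30 min at room temperature, washed, crosslinked with 0.1% formaldehyde and proximity-ligated with BsaI/T4 ligase at 37 °C for 1 h. PCR amplification and Illumina NextSeq500 sequencing came last. Binding signal is each hexamer's read frequency for a factor divided by its frequency for the tag-only sample.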

The target of another experiment is T2, GABPA (Homo sapiens, UniProt Q06546 1-454).
T2 sequence: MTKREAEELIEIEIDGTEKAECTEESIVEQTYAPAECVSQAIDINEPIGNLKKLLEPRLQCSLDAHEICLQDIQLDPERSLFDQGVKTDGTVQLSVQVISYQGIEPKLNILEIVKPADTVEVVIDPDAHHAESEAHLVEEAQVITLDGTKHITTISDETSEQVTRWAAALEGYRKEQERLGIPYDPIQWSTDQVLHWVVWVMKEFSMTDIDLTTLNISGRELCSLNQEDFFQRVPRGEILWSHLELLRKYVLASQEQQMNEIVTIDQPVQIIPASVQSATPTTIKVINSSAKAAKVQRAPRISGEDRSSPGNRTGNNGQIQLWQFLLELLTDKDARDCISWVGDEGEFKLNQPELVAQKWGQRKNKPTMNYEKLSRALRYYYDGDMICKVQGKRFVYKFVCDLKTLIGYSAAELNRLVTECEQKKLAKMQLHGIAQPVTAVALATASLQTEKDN
The essentials:
as §1

The target of a further experiment is T3, ERG (Homo sapiens, UniProt P11308 1-479).
T3 sequence: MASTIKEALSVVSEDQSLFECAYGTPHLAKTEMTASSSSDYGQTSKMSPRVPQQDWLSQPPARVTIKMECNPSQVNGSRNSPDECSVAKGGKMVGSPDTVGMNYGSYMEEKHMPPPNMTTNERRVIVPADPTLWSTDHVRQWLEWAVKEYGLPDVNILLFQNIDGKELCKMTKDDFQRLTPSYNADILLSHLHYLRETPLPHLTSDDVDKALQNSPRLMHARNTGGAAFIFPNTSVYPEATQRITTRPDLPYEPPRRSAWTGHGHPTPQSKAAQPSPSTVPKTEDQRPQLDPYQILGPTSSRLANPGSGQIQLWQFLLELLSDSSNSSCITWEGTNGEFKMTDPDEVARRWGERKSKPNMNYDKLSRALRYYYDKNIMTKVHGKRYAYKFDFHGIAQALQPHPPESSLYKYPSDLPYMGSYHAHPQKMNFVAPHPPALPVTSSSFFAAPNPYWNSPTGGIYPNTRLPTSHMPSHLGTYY
The essentials:
as §1

The next experiment addresses ELF1 (Homo sapiens, UniProt P32519 1-619). The essentials:
as §1

In the next experiment the target is T4, EHF (Homo sapiens, UniProt Q9NZC4 1-300).
T4 sequence: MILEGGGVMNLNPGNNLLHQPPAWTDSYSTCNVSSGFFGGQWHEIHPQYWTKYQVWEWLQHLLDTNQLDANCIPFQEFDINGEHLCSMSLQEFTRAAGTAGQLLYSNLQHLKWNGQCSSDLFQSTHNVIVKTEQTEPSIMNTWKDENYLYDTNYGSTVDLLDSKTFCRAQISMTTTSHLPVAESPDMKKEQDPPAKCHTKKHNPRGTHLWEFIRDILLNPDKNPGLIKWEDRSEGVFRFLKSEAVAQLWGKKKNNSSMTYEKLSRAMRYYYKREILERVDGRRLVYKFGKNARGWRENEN
The essentials:
as §1

A further experiment concerns the target T5, FEV (Homo sapiens, UniProt Q99581 1-238).
T5 sequence: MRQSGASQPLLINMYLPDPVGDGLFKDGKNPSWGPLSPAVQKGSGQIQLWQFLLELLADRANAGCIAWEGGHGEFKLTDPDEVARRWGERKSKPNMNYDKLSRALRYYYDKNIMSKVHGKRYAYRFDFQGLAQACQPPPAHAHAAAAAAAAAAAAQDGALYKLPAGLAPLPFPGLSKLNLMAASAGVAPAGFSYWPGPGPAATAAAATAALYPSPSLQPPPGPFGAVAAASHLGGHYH
The essentials: as §1

The next experiment concerns the target ETV5 (Homo sapiens, UniProt P41161 1-510). The essentials:
as §1

For a further experiment, the target named is ELF4 (Homo sapiens, UniProt Q99607 1-663). The essentials:
as §1

The target of a further experiment is T6, ELK4 (Homo sapiens, UniProt P28324-2 1-405).
T6 sequence: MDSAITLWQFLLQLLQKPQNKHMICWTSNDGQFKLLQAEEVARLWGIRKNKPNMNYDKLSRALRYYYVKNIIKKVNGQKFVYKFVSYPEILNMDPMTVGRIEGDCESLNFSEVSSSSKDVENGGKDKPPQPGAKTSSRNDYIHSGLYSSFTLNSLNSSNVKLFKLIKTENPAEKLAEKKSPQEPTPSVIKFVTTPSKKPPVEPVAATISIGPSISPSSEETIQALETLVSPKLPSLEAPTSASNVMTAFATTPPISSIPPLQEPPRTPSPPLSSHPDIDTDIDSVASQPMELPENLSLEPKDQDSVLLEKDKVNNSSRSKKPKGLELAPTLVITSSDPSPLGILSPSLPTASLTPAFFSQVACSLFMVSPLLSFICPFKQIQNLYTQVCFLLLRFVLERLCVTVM
The essentials:
as §1

A further experiment addresses T7, ETV2 (Homo sapiens, UniProt O00321 1-342).
T7 sequence: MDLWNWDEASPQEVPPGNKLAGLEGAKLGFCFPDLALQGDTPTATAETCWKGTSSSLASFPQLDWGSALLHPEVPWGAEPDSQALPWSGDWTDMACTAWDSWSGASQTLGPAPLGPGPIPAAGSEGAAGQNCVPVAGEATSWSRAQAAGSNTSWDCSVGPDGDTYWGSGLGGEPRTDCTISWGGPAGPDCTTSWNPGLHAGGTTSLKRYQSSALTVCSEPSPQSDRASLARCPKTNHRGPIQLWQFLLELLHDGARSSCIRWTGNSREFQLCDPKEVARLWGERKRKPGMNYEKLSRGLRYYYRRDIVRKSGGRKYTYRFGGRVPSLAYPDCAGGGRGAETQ
The essentials: as §1

The next experiment addresses T8, ERF (Homo sapiens, UniProt P50548 1-548).
T8 sequence: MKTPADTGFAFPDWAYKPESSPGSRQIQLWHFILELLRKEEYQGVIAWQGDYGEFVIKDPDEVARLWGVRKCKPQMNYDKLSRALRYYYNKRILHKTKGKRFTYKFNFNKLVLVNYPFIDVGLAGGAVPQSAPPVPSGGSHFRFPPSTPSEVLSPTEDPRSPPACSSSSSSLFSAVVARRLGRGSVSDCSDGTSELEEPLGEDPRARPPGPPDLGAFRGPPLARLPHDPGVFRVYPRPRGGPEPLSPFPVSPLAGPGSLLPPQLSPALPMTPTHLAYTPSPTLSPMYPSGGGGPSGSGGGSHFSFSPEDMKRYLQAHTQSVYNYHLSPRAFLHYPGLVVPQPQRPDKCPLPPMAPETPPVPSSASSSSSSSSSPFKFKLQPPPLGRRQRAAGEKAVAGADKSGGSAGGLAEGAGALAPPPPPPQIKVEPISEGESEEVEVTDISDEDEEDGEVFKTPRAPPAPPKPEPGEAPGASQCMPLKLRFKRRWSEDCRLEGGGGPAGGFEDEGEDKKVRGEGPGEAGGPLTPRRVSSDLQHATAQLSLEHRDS
The essentials:
as §1

The target in the next experiment is T9, ETV3L (Homo sapiens, UniProt Q6ZN32 1-361).
T9 sequence: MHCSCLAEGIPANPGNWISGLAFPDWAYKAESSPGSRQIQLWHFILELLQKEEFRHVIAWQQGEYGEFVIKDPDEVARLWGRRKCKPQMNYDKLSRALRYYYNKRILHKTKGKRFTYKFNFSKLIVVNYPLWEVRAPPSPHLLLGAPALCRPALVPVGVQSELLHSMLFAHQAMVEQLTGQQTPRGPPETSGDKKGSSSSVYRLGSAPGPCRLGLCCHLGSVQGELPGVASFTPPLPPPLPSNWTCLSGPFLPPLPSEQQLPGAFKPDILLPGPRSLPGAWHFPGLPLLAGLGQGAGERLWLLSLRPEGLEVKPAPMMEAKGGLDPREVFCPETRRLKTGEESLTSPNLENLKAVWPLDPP
A digest of the protocol:
as §1

For another experiment, the target named is T10, ETS2 (Homo sapiens, UniProt P15036 1-469).
T10 sequence: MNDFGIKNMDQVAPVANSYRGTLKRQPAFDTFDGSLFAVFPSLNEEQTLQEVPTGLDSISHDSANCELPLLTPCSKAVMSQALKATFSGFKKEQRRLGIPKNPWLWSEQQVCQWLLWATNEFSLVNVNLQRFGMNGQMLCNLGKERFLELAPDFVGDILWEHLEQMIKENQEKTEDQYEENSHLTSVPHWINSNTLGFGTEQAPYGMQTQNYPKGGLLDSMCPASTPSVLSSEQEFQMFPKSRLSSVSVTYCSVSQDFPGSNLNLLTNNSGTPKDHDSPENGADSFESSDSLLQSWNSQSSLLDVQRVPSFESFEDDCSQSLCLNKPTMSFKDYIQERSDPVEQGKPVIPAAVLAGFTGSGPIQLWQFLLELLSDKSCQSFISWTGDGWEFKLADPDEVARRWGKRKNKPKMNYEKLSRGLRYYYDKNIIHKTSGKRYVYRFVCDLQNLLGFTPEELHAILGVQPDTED
A digest of the protocol: as §1

The next experiment addresses T11, ETV7 (Homo sapiens, UniProt Q9Y603 1-341).
T11 sequence: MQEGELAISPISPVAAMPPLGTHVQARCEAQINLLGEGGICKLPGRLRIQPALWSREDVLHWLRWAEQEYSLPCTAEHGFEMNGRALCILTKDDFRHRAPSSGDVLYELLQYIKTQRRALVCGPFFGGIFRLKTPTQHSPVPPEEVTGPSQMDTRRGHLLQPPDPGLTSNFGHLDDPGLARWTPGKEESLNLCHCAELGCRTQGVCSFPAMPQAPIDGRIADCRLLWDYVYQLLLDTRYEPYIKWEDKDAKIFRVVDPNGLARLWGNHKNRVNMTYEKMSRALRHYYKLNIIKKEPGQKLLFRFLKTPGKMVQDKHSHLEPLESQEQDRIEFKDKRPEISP
The essentials:
as §1

ELF1, sequence (P32519 whole entry): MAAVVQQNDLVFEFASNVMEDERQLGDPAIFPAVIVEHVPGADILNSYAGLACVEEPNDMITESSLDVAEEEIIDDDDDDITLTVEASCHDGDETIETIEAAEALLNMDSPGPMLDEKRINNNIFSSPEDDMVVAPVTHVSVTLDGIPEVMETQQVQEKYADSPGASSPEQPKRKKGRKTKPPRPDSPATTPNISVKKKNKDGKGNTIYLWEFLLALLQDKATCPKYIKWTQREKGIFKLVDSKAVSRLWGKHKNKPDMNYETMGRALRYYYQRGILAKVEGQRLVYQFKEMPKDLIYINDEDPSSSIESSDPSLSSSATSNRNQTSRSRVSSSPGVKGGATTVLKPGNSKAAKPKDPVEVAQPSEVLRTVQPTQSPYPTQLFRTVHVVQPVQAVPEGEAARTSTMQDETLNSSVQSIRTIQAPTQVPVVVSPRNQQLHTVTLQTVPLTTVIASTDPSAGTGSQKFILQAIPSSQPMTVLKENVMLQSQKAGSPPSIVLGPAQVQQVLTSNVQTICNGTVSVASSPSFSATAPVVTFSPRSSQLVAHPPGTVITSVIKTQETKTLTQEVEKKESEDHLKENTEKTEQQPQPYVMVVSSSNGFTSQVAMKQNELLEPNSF
ETV5, sequence (P41161 whole entry): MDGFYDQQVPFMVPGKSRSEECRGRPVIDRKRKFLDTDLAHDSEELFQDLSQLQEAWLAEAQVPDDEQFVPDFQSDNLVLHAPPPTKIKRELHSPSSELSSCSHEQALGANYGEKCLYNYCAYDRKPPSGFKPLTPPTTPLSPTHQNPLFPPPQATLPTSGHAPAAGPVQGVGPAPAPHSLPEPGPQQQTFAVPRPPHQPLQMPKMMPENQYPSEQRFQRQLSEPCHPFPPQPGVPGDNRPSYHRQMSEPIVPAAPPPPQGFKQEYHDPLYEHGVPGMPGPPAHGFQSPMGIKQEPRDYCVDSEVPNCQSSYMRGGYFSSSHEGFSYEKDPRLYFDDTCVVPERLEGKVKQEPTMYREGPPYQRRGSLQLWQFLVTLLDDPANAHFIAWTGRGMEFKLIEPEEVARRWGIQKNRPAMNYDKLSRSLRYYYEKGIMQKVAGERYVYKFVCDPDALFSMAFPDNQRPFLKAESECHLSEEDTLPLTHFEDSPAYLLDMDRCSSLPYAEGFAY
ELF4, sequence (Q99607 whole entry): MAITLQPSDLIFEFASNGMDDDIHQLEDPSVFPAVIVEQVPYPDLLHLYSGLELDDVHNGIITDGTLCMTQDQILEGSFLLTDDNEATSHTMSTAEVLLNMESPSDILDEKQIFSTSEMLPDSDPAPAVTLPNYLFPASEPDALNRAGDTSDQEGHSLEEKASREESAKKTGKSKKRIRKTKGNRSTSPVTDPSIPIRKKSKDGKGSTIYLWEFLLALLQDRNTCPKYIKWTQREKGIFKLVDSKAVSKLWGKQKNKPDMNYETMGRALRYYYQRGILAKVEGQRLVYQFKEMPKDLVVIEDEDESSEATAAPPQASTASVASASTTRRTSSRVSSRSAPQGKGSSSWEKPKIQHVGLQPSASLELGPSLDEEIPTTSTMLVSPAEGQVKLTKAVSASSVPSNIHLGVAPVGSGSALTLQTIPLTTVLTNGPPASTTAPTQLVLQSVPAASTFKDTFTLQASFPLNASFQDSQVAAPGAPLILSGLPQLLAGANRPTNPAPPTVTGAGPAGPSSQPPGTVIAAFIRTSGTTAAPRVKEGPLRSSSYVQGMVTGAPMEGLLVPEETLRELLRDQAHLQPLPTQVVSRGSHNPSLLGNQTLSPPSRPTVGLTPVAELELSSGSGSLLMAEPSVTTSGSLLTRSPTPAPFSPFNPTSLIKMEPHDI

On to ACAGCA, for which the binding signal with ELK1 was 1.03 fold enrichment (6-mer frequency, TF over GST control); with GABPA, 1.08 fold enrichment (6-mer frequency, TF over GST control); in the experiment with ERG it was 1 fold enrichment (6-mer frequency, TF over GST control); with ELF1 it was 1.06 fold enrichment (6-mer frequency, TF over GST control); in the experiment with EHF, 1.03 fold enrichment (6-mer frequency, TF over GST control); in the experiment with FEV, 1 fold enrichment (6-mer frequency, TF over GST control). The binding signal with ETV5 is 1.03 fold enrichment (6-mer frequency, TF over GST control); with ELF4 it was 1.04 fold enrichment (6-mer frequency, TF over GST control); with ELK4, 1.02 fold enrichment (6-mer frequency, TF over GST control); with ETV2, 1.06 fold enrichment (6-mer frequency, TF over GST control); in the experiment with ERF, 1.07 fold enrichment (6-mer frequency, TF over GST control); in the experiment with ETV3L, 1.06 fold enrichment (6-mer frequency, TF over GST control). In addition, the binding signal was 1.09 fold enrichment (6-mer frequency, TF over GST control) with ETS2 and 1.15 fold enrichment (6-mer frequency, TF over GST control) in the experiment with ETV7.

The values above are taken from PMC7862700, “An all-to-all approach to the identification of sequence-specific readers for epigenetic DNA modifications on cytosine”.
